# Compounds with a hit are over-represented: about 4.2% of the library has one in this group of screens.
# Sfp PPTase inh: blocks B. subtilis Sfp PPTase activity; Q9F4F7; Biochemical Sfp PPTase activity, qHTS; Potency, µM, without a hit: largest response in the series, negative = inhibition, hits mostly inhibitors; 310,000 tested, 3.5% active;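 further: the enzyme is Sfp with the accession as filed and its product quenches rhodamine fluorescence; potency means the concentration at half of the fitted maximal effect; 0% = enzyme reaction without inhibitor and -100% = no enzyme wells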
#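 Fluorescence-quenching assay with 15 nM Sfp, 5 uM rhodamine-CoA and 12.5 uM BHQ-2-labelled ybbR peptide in pH 7.6 Hepes/MgCl2 buffer. Enzyme was pre-incubated with compound for 15 min at room temperature. Rate was taken from the 30-min fluorescence change (525/598 nm).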
# TCR act: T cell receptor activation | Potency, µM (series often up to 9.22 µM), inactives show at the highest dose activation of IL-2 secretion, hits mostly activators | primary human leukocytes, anti-CD3, IL-2 HTRF, 48 h | 330,000 tested, under 10 active; further: % of control where 0% means no effect
#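 Readout: HTRF IL-2, Eu-cryptate/d2 antibody pair, 320nm excitation, 665nm emission. Stimulus: a-CD3 beads, no co-stimulation. Cells: primary human leukocytes. Exposure: 48 hr with compound.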
# uPA surface inh: inhibitors of cell surface uPA generation; cell surface uPA generation assay, qHTS; 330,000 tested, 0.31% active; Potency, µM (series often up to 38.3 µM), for inactives: top-dose activity change, negative = inhibition, most hits filed as inhibitors; active means well fitted inhibition curve with a large enough effect; inconclusive means small, poorly fitted or top-dose-only effect; inactive means no such curve, though single readings can be large or run the other way; tested in mouse RAW 264.7 cells; further: potency means the concentration at half of the fitted maximal effect; on the % scale 0 is the no-effect control and ±100 the full control effect; nearly all actives have a fitted effect of over 55% in size
# ClpP mod: qHTS Assay for Activators of ClpP | ATP-dependent Clp protease proteolytic subunit (Bacillus subtilis (strain 168)), P80244 | purified B. subtilis ClpP, FRET peptide cleavage, 20 min | Potency, µM (highest dose often 57.5 µM), for inactives: at the top dose activity change, negative = active | 340,000 tested, 1.9% active | AID 651965, 2013; active means well fitted falling curve with a large enough effect; inconclusive means small, poorly fitted or top-dose-only effect; inactive means no such curve, though single readings can be large or run the other way; further: potency means the concentration at half of the fitted maximal effect; the source files actives as falling curves though it sought activators and does not explain the sign; nearly all actives have a fitted effect of over 65% in size
# Target sequence (P80244 whole entry, looked up): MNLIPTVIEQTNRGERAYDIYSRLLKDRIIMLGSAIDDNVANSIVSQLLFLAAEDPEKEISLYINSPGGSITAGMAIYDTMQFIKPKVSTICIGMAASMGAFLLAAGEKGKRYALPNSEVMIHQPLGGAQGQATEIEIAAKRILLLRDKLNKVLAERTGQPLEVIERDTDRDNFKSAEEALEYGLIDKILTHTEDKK
#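 Purified B. subtilis ClpP, 10 microg/mL final in Tris/HCl pH8 with KCl, BSA, glycerol and Tween-20, cleaved an Abz/nitrotyrosine-quenched decapeptide. Fluorescence (ex 320, em 430) was read at 0 and 20 min at room temperature. Delta was normalized to 5.8 microM ADEP and DMSO/no-enzyme controls.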
# The depositor's hits bear a star; ? = inconclusive; . = no result shown; ! = not active in a repeat; [ ] = remark or other dose. Unless noted, the call rests on the fitted dose curve; in most records, active means well fitted curve in the direction sought with a large enough effect; inconclusive means small, poorly fitted or top-dose-only effect, or another doubt; inactive means no such curve, though single readings can be large; an effect the other way counts as inactive or inconclusive.
SMILES,Sfp PPTase inh,TCR act,uPA surface inh,ClpP mod
Cc1cc(=O)[nH]c(SCC(=O)Nc2cccc3ccccc23)c1C#N,50µM*,.,.,-18%
CCc1ccc(/C=C/C(=O)c2cc(Br)ccc(=O)c2O)cc1,14µM*,2%,-13%,-2%
CCOC(=O)CN1NC2(CCCCCC2)NC1=S,50µM*,2%,7%,1%
O=C1CSC(=S)N1/N=C/c1cc(Br)ccc1O,-15%,.,.,.
CCN(CC)CCN(Cc1cc2cc3c(cc2[nH]c1=O)OCCO3)C(=S)NCC1CCCO1 (centres undefined),5µM*,-1%,4%,.
Cc1cc(C)nc(SCNC(=O)c2ccc(Cl)cc2)n1,56µM*,2%,-1%,-6%
COc1ccc(-c2ccnc(SCC(=O)Nc3ccccn3)n2)cc1,4%,-1%[46.1 µM],-6%,35µM*
CC(=O)N[C@@H](CS)C(=O)O,35µM*!,14%,6%,-1%
NC(=O)c1cc([N+](=O)[O-])c(Cl)cc1NCc1ccccn1,.,4%,?,-5%
Cc1cc(S(=O)(=O)NCc2ccccc2)ccc1OCC(=O)NCc1ccncc1,-28%,6%,-2%,?
CN(C)c1ccc(C(=O)C(=O)c2ccccc2)cc1,-1%,-2%,5%,0%
O=C1CCCN1CCC(=O)N1CCCC(Nc2ccc(F)c(F)c2)C1 (centres undefined),7%,1%,-2%,.
C=CCSc1nnc(-c2cc3c(-c4ccccc4)nn(C)c3s2)n1C,-14%,-3%,1%,28µM*
CN1C(=O)c2c(sc3c2CCCC3)NC1c1ccccc1O (centres undefined),40µM*,.,.,.
Cc1noc(C)c1C(=O)OCC(=O)N(C)C1CCS(=O)(=O)C1 (centres undefined),15%,2%,-2%,.
CCCCn1cc(S(=O)(=O)c2ccc(C)c(C)c2)c(=O)c2cc(F)c(N(CC)CC)cc21,.,.,.,-24%
Cn1cc(Br)c(NC(=O)/C=C/C(=O)O)n1,8.9µM*,-4%,-7%,0%
COc1cc(OC)cc(-c2nnc3n2N=C(c2cc(OC)ccc2OC)CS3)c1,-6%,.,.,.
OC(CNCCc1ccc(C(F)(F)F)cc1)COC(c1ccccc1)c1ccccc1 (centres undefined),56µM*,15%,?,-4%
CCOC(=O)Nc1sc2c(c1C(=O)OCC)CCC2,40µM*,-2%,.,-3%
COc1ccc(Cc2ccccc2C(=O)O)cc1,.,2%,-1%,.
CSc1sc(C(=O)N2CCc3ccccc32)cc1S(=O)(=O)C(C)C,2%,-6%,-2%,32µM*
OC[C@H]1O[C@@H](n2cnc3c(NCc4ccccc4)ncnc32)[C@H](O)[C@@H]1O,10%,.,.,.
COc1ccc(NC(=S)NCc2ccccc2Cl)c(OC)c1,19%,.,3%,-1%
CCOc1ccc(/C=C/c2ccnc3ccccc23)cc1OCC,.,.,.,-10%
SMILES,Sfp PPTase inh,TCR act,uPA surface inh,ClpP mod
COc1cccc(N/C=C/C(=O)c2ccc(C)cc2)c1,-4%,.,8.9µM*,-4%
O=c1cc(-c2ccccc2)nc2cc(-c3ccc(Br)cc3)[nH]n12,-10%,2%,5%,?
O=C(c1ccccc1)c1ccc(OCC(O)CNCc2ccc(Cl)cc2)cc1 (centres undefined),79µM*,6%,1%,2%
c1ccc(N(c2ccccc2)c2nc(N3CCCC3)nc(-n3ccnc3)n2)cc1,45µM*,6%,.,-14%
CC1(C)CC(N2CCOCC2)=CC(=S)N1,.,.,.,-2%
Cc1ccc(Nc2c(-c3ccc(C)s3)nc3cccc(C)n23)cc1,.,.,.,4%
CCCCn1cnc2c(SCCc3ccccc3)nc(N)nc21,.,0%,1%,28µM*
Cc1oc(=O)c(NC(=O)c2ccccc2)cc1C(N)=O,15%,5%,3%,.
C=C(C)C(=O)Nc1cccc(C2=NOC3(C2)C[C@@H](C(N)=O)N(C(=O)C(=C)C)C3)c1 (some centres undefined),18%,0%,4%,0%
